Experimental data from PubChem BioAssay (Tox21).
Values without a mark were called inactive. Active and inactive are the calls of the source. Calls come from the whole dose curve.

Experiment: G protein-coupled receptor (GPCR) small molecule agonists, calcium flux assay: HEK293 wild type cell line counter screen (AID 1920065)
Settings: HEK293 WT calcium flux, fluorescence, agonist mode; series mostly up to 57.6 µM; activation: at the top concentration
Description: U.S. Tox21 Program National Center for Advancing Translational Sciences [NCATS] Division of Preclinical Innovation [DPI] U.S. Environmental Protection Agency [EPA] National Institutes of Environmental Health Sciences [NIEHS] National Toxicology Program [NTP] U.S. Food and Drug Administration [FDA] Assay overview: The increased intracellular calcium release that occurred upon G protein-coupled receptor (GPCR) activation led to the frequent use of calcium flux assays to detect GPCR activation. For the purpose of studying and screening compounds that may activate GPCR, receptor-overexpressing models were typically generated using Hek293 wild-type (WT) cells. In order to eliminate the compounds that may have induced calcium release for non-specific activation, a counter-assay utilizing calcium flux on Hek293 WT cells was performed. The data were formulated in order to serve as a control for any calcium flux detection utilizing Hek293 cells with either GPCR overexpression or gene modification. The procurement of Hek293 WT cells from ATCC. Fluorescence intensity can be utilized to determine the activation of the compound in a calcium flux assay. As a counter control, this cell line was utilized to screen the Tox21 10K compound library.
Assay Protocol Summary: Hek293 cells were dispensed at 1500cells/4uL/well in 1536-well black wall/clear bottom plates using a multidrop dispenser. After the assay plates were incubated at a 37 C/5% CO2 incubator for 18 hours, 4 uL of Calcium Dye Solution was added to each well. The plates were incubated at 37 C for 1 hour. For agonist mode, 23 nL of compounds dissolved in DMSO, positive control (ATP) or DMSO only was transferred to the assay plate by a pin tool station. The fluorescence intensity in the plates was measured using FDSS 7000EX kinetic plate reader with a filter set of Ex/Em=480/540 for 3 min at 1 sec intervals. Each test compound was measured at 15 concentrations and in triplicates.
% is set by controls: 0 for no effect and ±100 for the full control effect.

| Structure (SMILES) | activation | Potency |
| --- | --- | --- |
| CCOP(=S)(OCC)SCCS(=O)(=O)CC | 0.922% |  |
| CCN[C@@H](C)Cc1ccccc1 | 0.77% |  |
| Cc1nc(N(C)C)nc(OC(=O)N(C)C)c1C | 0.182% |  |
| Oc1c(I)cc(I)cc1I | 1.48% |  |
| BrCBr | -0.211% |  |
| CC(C)C(Br)C(=O)NC(N)=O (stereo not given) | -0.689% [at 26.5 µM] |  |
| O=C1CN=C(c2ccccc2)c2cc(Cl)ccc2N1CC1CC1 | -1.97% |  |
| CC(N)=S | -0.168% |  |
| COc1cccc(C(=O)CCN[C@@H](C)[C@H](O)c2ccccc2)c1 | 1.92% [at 26.5 µM] |  |
| CO/N=C(/C1=NOCCO1)c1ccccc1Oc1ncnc(Oc2ccccc2Cl)c1F | 3.39% |  |
| O=S1(=O)OC(c2cc(Br)c(O)c(Br)c2)(c2cc(Br)c(O)c(Br)c2)c2ccccc21 | -0.478% |  |
| CCCCP(CCCC)CCCC | 0.482% |  |
| Oc1cc(Cl)cc(Cl)c1 | 0.0385% |  |
| O=[N+]([O-])c1ccc(F)c([N+](=O)[O-])c1 | 8.7% |  |
| CCCSP(=O)(OCC)SCCC | -1.88% |  |
| BrCCCBr | 0.147% |  |
| O=[N+]([O-])c1cccc(CCl)c1 | -0.471% |  |
| CC[C@H]1C[C@H]2[C@@H]3CCC4=CC(=O)CC[C@@H]4[C@H]3CC[C@]2(C)[C@H]1O | -1.88% [at 26.5 µM] |  |
| c1ccc2cc3c(cc2c1)-c1cccc2cccc-3c12 | 0.0365% |  |
| Nc1ccccc1C(=O)OC/C=C/c1ccccc1 | -0.0977% |  |

| Structure (SMILES) | activation | Potency |
| --- | --- | --- |
| CCCCCCCCCCCCN(C)C | -0.332% |  |
| CC(=O)c1ccc(-c2ccccc2)cc1 | -1.42% |  |
| N#CC(C#N)=C(C#N)C#N | -1.67% |  |
| N#CNC#N | -0.0348% |  |
| CC(C)CC#N | -0.169% |  |
| COc1cc(OC)c(OC)cc1C=O | -1.38% |  |
| CN1COCN(Cc2cnc(Cl)s2)/C1=N\[N+](=O)[O-] | -0.608% |  |
| CCCCCCCCCCCCCCC(Br)C(=O)O (stereo not given) | -0.304% |  |
| C#CCC1=C(C)C(OC(=O)C2C(C=C(C)C)C2(C)C)CC1=O (stereo not given) | -1.34% |  |
| CCC1(CCC(C)C)C(=O)NC(=O)NC1=O | -0.335% |  |
| Brc1ccccc1 | -0.213% |  |
| CCCCOCN(C(=O)CCl)c1c(CC)cccc1CC | -0.326% |  |
| CCOC(=O)c1cn2nc(OP(=S)(OCC)OCC)cc2nc1C | -2.07% |  |
| Oc1ccc(C(=C(Cl)Cl)c2ccc(O)cc2)cc1 | -0.0799% |  |
| CC(C)(c1ccccc1)c1ccc(O)cc1 |  | inactive |
| C#CCN1C(=O)COc2cc(F)c(N3C(=O)C4=C(CCCC4)C3=O)cc21 | 0.163% |  |
| CCC/C(=N\OCC)C1=C(O)CC(CC(C)SCC)CC1=O (stereo not given) | -0.766% |  |
| O=[N+]([O-])c1cc(C(F)(F)F)cc([N+](=O)[O-])c1Cl | 0.0603% |  |
| N#CCCSCCC#N | -0.583% |  |
| CC1=C2C[C@H]3[C@@H](CC=C4C[C@@H](O)CC[C@@]43C)[C@@H]2CC[C@]12O[C@@H]1C[C@H](C)CN[C@H]1[C@H]2C | 0.649% [at 26.5 µM] |  |
